High-throughput results from PubChem BioAssay.
Yp Topo-I inh – Y. pestis Topo-I inhibition via cleavage products. Y. pestis Topo-I cleavage product accumulation, plate reader. activity, % at 10 µM. 360,000 tested, 0.064% active. AID 504884; in the data active = activity above about 50%, passing the limit was not always enough
GDH-TPI counter-1 – counter-screen for M. tuberculosis FBA inhibitors: GDH-TPI coupled enzymes. GDH-TPI coupled enzyme counterscreen, NADH absorbance. 360,000 tested, 1.2% active. inhibition, % at 4.8 µM; in the data active = inhibition above about 30%;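 note: 0% = DMSO wells and 100% = wells lacking the enzyme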
FBA Mtb inh – Mtb fructose-bisphosphate aldolase inhibition | purified M. tuberculosis FBA, fluorescence read-out | inhibition, % at 1 µM | 360,000 tested, 2.3% active | P9WQA3;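 note: 0% = vehicle and 100% = reference inhibitor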
Target sequence (P9WQA3 whole entry, looked up): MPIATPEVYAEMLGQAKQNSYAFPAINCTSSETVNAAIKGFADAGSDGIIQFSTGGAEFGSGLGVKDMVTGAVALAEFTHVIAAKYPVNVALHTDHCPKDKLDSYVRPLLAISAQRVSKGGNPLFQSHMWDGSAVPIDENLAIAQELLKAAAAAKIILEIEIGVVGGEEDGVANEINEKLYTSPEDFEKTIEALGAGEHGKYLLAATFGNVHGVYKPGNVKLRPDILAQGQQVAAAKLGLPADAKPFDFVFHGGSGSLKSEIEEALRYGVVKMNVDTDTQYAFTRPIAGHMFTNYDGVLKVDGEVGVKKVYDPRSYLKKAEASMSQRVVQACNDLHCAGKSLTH
TcdB inh – inhibitors of Clostridioides difficile toxin B glycohydrolase; P18177; 350,000 tested, 0.24% active; TcdB glycohydrolase enzymatic assay, plate reader; AID 652162; inhibition, % at 9.99 µM; in the data active = inhibition above about 10%
PrPC surface inh – reduces human prion protein on the cell surface; P04156; cell surface PrPC, TR-FRET read-out; inhibition, % at 13.8 µM; 370,000 tested, 0.43% active; AID 720596; in the data active = inhibition above about 24%; note: 0% = median of the test wells and 100% = reference compound wells
Mtb FBA inh conf – confirmation of M. tuberculosis fructose-bisphosphate aldolase inhibitors; shares compounds with FBA Mtb inh; purified M. tuberculosis FBA, fluorescence read-out; inhibition, % at 1 µM; 5,600 tested, 78% active;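 note: 0% = vehicle wells and 100% = reference inhibitor wells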
GDH-TPI counter-2 – inhibits GDH-TPI coupling enzymes, flagging Mtb FBA hits; 5,600 tested, 81% active; GDH-TPI coupled enzyme counterscreen, fluorescence; shares compounds with FBA Mtb inh; AID 652141; inhibition, % at 1 µM; in the data active = inhibition above about 10%
GDH-TPI DR – GDH-TPI dose response counter-screen for Mtb FBA | IC50, µM | 170 tested, 79% active | GDH-TPI coupled enzyme assay, fluorescence, artifact counterscreen | AID 652145 | shares compounds with FBA Mtb inh; call rule not given here
The depositor's hits bear a star; x = not tested or not shown; + = active, no number. Only some compounds are listed: those with a hit (about 3.2% of all), similar ones and a draw of the others. Cut-off read from the data, not from the text of the source, unless noted: active = inhibition above about 27%; inactive = the rest.

SMILES | Yp Topo-I inh | GDH-TPI counter-1 | FBA Mtb inh | TcdB inh | PrPC surface inh | Mtb FBA inh conf | GDH-TPI counter-2 | others
CC(=O)N(C)C[C@H]1Oc2ncc(-c3cncnc3)cc2C(=O)N([C@H](C)CO)C[C@@H]1C | x | x | x | -0.5 | x | x | x
CCN(C(=S)Nc1cc(S(=O)(=O)N2CCOCC2)ccc1Cl)c1cccc2ccccc12 | 27.1 | -1.1 | 48.2* | -0.7 | -5.3 | 82.1* | 56.2*
CC(C)C#Cc1cnc2c(c1)C(=O)N([C@H](C)CO)C[C@H](C)[C@@H](CN(C)Cc1cncnc1)O2 | x | x | x | -0.1 | x | x | x
COc1ccc(/C=C(/NC(=O)c2ccccc2)C(=O)N/N=C/c2ccncc2)c(OC)c1 | 9.7 | 28.7 | 2.2 | x | -11.5 | x | x
Cc1ccc2nc(-c3ccc(NC(=O)COC(=O)c4ccc(=O)[nH]c4)cc3)sc2c1 | 12.5 | 8.6 | 38.7* | 0.3 | 3.9 | 39.3* | 29.8*
O=C1CCCC/C1=C/Nc1ccc2c(c1)OCO2 | 3.1 | 14.6 | -3.9 | x | 1.4 | x | x
COCC(=O)N(Cc1cc2ccc(C)cc2[nH]c1=O)c1ccc(OC)cc1 | -11.4 | 7.6 | 61.5* | x | -4.2 | 138.7* | 127.7*
COc1ccc(S(=O)(=O)N2CCN(Cc3ccc(OC)c(OC)c3)CC2)cc1 | -8.0 | 6.9 | 29.0* | 0.6 | 0.5 | 39.6* | 42.3*
C[C@@H]1CN([C@H](C)CO)C(=O)c2cccc(NC(=O)Nc3ccc4c(c3)OCO4)c2O[C@H]1CN(C)S(=O)(=O)c1ccc(F)cc1 | x | x | x | -1.8 | x | x | x
O=C(O)c1cccc2sc3cc(Cl)ccc3c(=O)c12 | -3.8 | 13.0 | 63.1* | -2.4 | -8.3 | 156.6* | 126.1*
Nc1c(C(=O)NCCN2CCOCC2)c2nc3ccccc3nc2n1-c1cccc(F)c1 | 16.1 | 22.9 | 103.8* | x | -15.9 | -5.3 | -6.5
O=[N+]([O-])c1cccc(C=NN=C2c3ccccc3-c3ccccc32)c1 | -4.7 | 9.5 | 30.0* | 8.1 | -5.8 | 143.9* | 108.6*
Cc1cccc(-c2cnc3cccnn23)c1 | -4.4 | 0.9 | 44.7* | 0.8 | -3.3 | -7.8 | -7.5
COc1ccc(-c2[nH]c(-c3cc(OC)c4c(c3)OCO4)nc2-c2ccccc2)cc1 | -25.6 | 15.1 | 61.5* | 0.8 | 9.2 | + | +
Cc1cc(-c2ccc(Cl)cc2)n2nc(N)nc2n1 | 1.3 | 14.5 | 59.2* | x | -0.6 | 17.4 | 7.3 | GDH-TPI DR=2.56*
CCN1CCN(C(=O)c2cc3cc(F)ccc3[nH]2)CC1 | 2.2 | 3.3 | 82.2* | 3.4 | -5.4 | 147.9* | 96.2*
C[C@H]1CN([C@@H](C)CO)C(=O)CCCn2nncc2CO[C@H]1CN(C)CC1CC1 | x | x | x | 0.2 | x | x | x
O=C(c1ccccc1)c1coc2ccc(O)c(CN3CCOCC3)c12 | 6.3 | -2.5 | 3.2 | x | -10.8 | x | x
O=C(Cc1ccccc1)Nc1ccc2c(c1)C(=O)N(CC1CCCO1)C2=O (configuration not stated) | 8.3 | 0.8 | 30.9* | 0.0 | -3.7 | 148.6* | 98.6*
CCOC(=O)/C(C#N)=N/Nc1ccc(S(=O)(=O)Nc2cc(OC)nc(OC)n2)cc1 | -4.3 | 37.9* | -7.6 | -1.6 | -1.8 | x | x
C[C@@H]1CCCCO[C@H](CN(C)C(=O)Nc2cccc3ccccc23)[C@H](C)CN([C@@H](C)CO)C(=O)c2cc(NC(=O)NC3CCCCC3)ccc2O1 | x | x | x | 0.6 | x | x | x
O=C(N/N=C/c1cn(Cc2cccc(F)c2)c2ccccc12)c1cc(O)cc(O)c1 | 4.6 | 25.4 | 1.2 | 0.5 | -0.2 | x | x
COc1ccc(-c2cc(C(=O)N3CCC4(CC3)OCCO4)c3ccccc3n2)cc1 | 24.5 | 20.5 | 110.0* | -0.3 | -2.0 | -0.8 | 1.1
C[C@@H]1CN([C@@H](C)CO)C(=O)Cc2cc(NC(=O)NC3CCCCC3)ccc2O[C@@H]1CN(C)S(=O)(=O)c1ccc(Cl)cc1 | x | x | x | 1.5 | x | x | x
Cc1noc(C)c1COc1ccc(C(=O)N2CCCC(C(N)=O)C2)cc1 (configuration not stated) | -10.7 | -10.3 | 0.4 | 2.9 | 0.8 | x | x
SMILES | Yp Topo-I inh | GDH-TPI counter-1 | FBA Mtb inh | TcdB inh | PrPC surface inh | Mtb FBA inh conf | GDH-TPI counter-2 | others
COc1cc(C)cc2oc(=O)c(CC(=O)N3C[C@H]4C[C@@H](C3)c3cccc(=O)n3C4)c(C)c12 | 10.2 | 3.9 | 80.6* | 0.9 | 1.4 | 139.0* | 123.6*
C[C@H]1CCCCO[C@H](CN(C)C(=O)c2ccccc2)[C@@H](C)CN([C@@H](C)CO)C(=O)c2cc(NC(=O)Nc3ccc(C(F)(F)F)cc3)ccc2O1 | x | x | x | -1.1 | x | x | x
C[C@H](O)C#Cc1cnc2c(c1)C(=O)N([C@@H](C)CO)C[C@H](C)[C@H](CN(C)CC1CCOCC1)O2 | x | x | x | -1.4 | x | x | x
C[C@@H]1CCCCO[C@@H](CN(C)C(=O)Nc2ccc3c(c2)OCO3)[C@@H](C)CN([C@H](C)CO)C(=O)c2cc(NC(=O)Nc3ccccc3)ccc2O1 | x | x | x | 0.5 | x | x | x
C=COC(=O)CSc1nc(-c2cccs2)ccc1C#N | -3.6 | 16.2 | 30.3* | 2.0 | 6.3 | 71.0* | 53.2*
CC(=O)NN1C(=O)c2ccccc2NC1c1ccccc1O (configuration not stated) | 2.5 | 8.0 | 24.7 | 0.8 | -2.3 | x | x
Cc1ccc(NC(=O)Cn2nc(C)c([N+](=O)[O-])c2C)cc1C | -9.4 | -1.8 | 36.5* | -0.1 | -3.8 | -5.3 | -6.3
Cc1csc(NC(=O)c2cc3c(s2)-c2ccccc2OC3)n1 | -4.1 | 18.8 | 39.3* | 0.6 | 13.5 | 123.3* | 102.0*
O=C(NCCN1C(=O)S/C(=C\c2ccc(Cl)cc2)C1=O)C1=COCCO1 | 1.2 | -0.9 | -0.4 | 1.5 | -1.2 | x | x
Cc1cccc(N2CCN(S(=O)(=O)c3c(C)noc3/C=C/N(C)C)CC2)c1C | 6.2 | 9.2 | 0.7 | -0.1 | -2.3 | x | x
C[C@H]1CN([C@@H](C)CO)C(=O)c2cc(NS(=O)(=O)c3cccs3)ccc2O[C@H]1CN(C)S(=O)(=O)c1ccc(Cl)cc1 | x | x | x | -0.3 | x | x | x
C[C@@H]1CN([C@@H](C)CO)C(=O)c2cc(NC(=O)Cc3cn(C)c4ccccc34)ccc2O[C@H]1CN(C)Cc1ccncc1 | x | x | x | 0.7 | x | x | x
O=C(NCc1ccncc1)/C(=C\c1ccc(F)cc1)NC(=O)c1ccccc1 | 4.6 | 0.8 | 44.8* | 0.5 | -12.7 | 185.1* | 151.2*
O=C(CC1CC1)Nc1ccc2c(c1)[C@@H]1C[C@H](CC(=O)N3CCCCC3)O[C@@H](CO)[C@@H]1O2 | x | x | x | 0.2 | x | x | x
COc1cccc2[nH]c3c(Cl)ncnc3c12 | 3.2 | 11.1 | 40.8* | 1.4 | 5.2 | 162.7* | 143.8*
CCc1cc(=O)oc2cc(C)cc(OCC(=O)NC3CC3)c12 | 0.5 | 9.5 | 64.9* | -1.8 | 7.4 | 20.7 | 22.0*
